EBNA-1 inhibitor: blocks EBNA-1 binding to DNA | 300,000 tested, 0.34% active | AID 1950 | EBNA-1 DNA binding, fluorescence polarization | inhibition, % at 14.8 µM; in the data active = inhibition above about 28%
dFosB act: mouse delta FosB homodimer activation; P13346; purified delta FosB, TAMRA-CDK5 oligo fluorescence polarization; percent of positive-control signal above neutral wells; activation, % at 25 µM; 340,000 tested, 0.99% active;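 active = mean activation above about 17%, with every replicate also reaching it, limit read from the data, passing the limit was not always enough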
ZTA DNA inh: blocks Epstein-Barr virus ZTA, an EBNA-1 counter-screen; P03206; ZTA-DNA binding, fluorescence polarization; inhibition, % at 11 µM; 320,000 tested, 0.15% active; in the data active = inhibition above about 33%
GRIN3A LBD mod: modulators (binders) of human NR3A ligand-binding domain. NR3A LBD differential scanning fluorimetry, Tm shift; 0% = protein alone, 100% = glycine-bound protein. Tm shift relative to glycine control, % at 25 µM. 340,000 tested, 2.5% active;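 active = melting temperature shift of at least 10% of the positive control shift, at one fixed dose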
TPT1 inh: inhibitors of Candida albicans tRNA 2'-phosphotransferase TPT1. 300,000 tested, 0.81% active. recombinant caTPT1, FP RNA substrate dephosphorylation. inhibition, % at 5 µM;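 active = inhibition above the mean of all tested compounds plus 3 SD, set per screening campaign, cut at about 24% in these data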;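 note: plate controls were DMSO alone for no effect and ferristatin control at 100 nM for full effect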
Rpn11 block: inhibitors of human proteasome Rpn11 | inhibition, % at 20 µM | 360,000 tested, 0.59% active | AID 588493 | human 26S proteasome, Ub4-pepOG fluorescence polarization; 20S core pre-blocked with epoxomicin;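 active = inhibition at 20 µM, scaled to each plate's controls, above about 33%, limit read from the data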
Rpn11 inh conf: Rpn11 inhibition confirmation, single concentration. 1,900 tested, 29% active. AID 602318. inhibition, % at 20 µM. shares compounds with Rpn11 block. purified human 26S proteasome, Ub4-pepOG fluorescence polarization; proteasome pretreated with epoxomicin
MMP-2 inh: blocks human MMP-2, flagging nonselective RPN11 hits; shares compounds with Rpn11 block; recombinant MMP-2, FRET peptide cleavage fluorescence; inhibition, % at 20 µM; AID 602330; 1,900 tested, 4% active;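 note: human MMP-2 activated beforehand with APMA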
Thrombin inh: blocks bovine thrombin, flagging nonselective RPN11 hits; shares compounds with Rpn11 block; bovine thrombin cleavage of Ub4-pepOG, fluorescence polarization; inhibition, % at 20 µM; 1,900 tested, 13% active; AID 602333;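 active = mean inhibition at least 40% at 20 µM, or signal 3 deviations below plate average, so some actives read negative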;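 note: plate controls were thrombin with DMSO for no effect and buffer wells lacking thrombin for full effect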
Target sequence (P00735 whole entry, looked up): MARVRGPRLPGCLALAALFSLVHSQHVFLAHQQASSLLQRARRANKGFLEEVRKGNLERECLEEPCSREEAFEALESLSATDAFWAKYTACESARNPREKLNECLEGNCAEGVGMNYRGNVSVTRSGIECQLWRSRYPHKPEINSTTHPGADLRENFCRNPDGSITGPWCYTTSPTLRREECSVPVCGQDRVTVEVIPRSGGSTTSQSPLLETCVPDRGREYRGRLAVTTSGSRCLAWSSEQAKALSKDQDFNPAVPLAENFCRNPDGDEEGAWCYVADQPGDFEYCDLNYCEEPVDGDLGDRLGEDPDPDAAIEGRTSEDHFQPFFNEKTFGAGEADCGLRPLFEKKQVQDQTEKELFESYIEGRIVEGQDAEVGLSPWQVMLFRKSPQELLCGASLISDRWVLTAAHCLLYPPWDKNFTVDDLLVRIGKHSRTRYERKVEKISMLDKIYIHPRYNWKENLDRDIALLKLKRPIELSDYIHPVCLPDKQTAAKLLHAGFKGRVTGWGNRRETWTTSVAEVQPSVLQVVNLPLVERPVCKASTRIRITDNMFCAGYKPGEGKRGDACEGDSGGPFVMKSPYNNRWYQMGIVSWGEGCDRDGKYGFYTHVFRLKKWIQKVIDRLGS
Active calls of the source: *; · = no result given; + = active, no number. Hits are enriched below; roughly 4.5% of the tested compounds scored in any of these assays. Cut-off read from the data, not from the text of the source, unless noted: active = inhibition above about 40%; inactive = the rest.

SMILES | EBNA-1 inhibitor | dFosB act | ZTA DNA inh | GRIN3A LBD mod | TPT1 inh | Rpn11 block | Rpn11 inh conf | MMP-2 inh | Thrombin inh
CC1C(=O)C(C)C(c2ccccc2F)NC1c1ccccc1F (stereo unspecified) | 18 | 2 | 3 | 5 | -2 | -5 | · | · | ·
O=C(O)c1cc(-c2ccc(/C=N/Nc3ccc([N+](=O)[O-])cn3)o2)ccc1Cl | · | -3 | · | -11 | · | 76* | 1 | -15 | 22
O=S(=O)(Nc1ccon1)c1ccc(Br)s1 | 4 | 1 | 6 | 5 | 1 | 52* | 13 | -28 | 2
CCc1noc(C)c1C(=O)N1CCN(c2cccc(Cl)c2)CC1 | · | · | · | · | · | 5 | · | · | ·
COc1ccccc1OCCCCOc1ccccc1F | 4 | 2 | -3 | 3 | -7 | -3 | · | · | ·
CCc1ccc(O)c(N=Cc2cccc(C)c2O)c1 | -13 | -7 | 7 | -27 | 3 | 44* | 43* | -22 | 18
Cc1ccc(S(=O)(=O)/N=C2\SC(CC(=O)Nc3ccc(F)cc3)C(=O)N2c2ccccc2)cc1 (stereo unspecified) | -3 | -12 | -1 | 9 | -4 | 2 | · | · | ·
O=C(Nc1nc(-c2ccco2)c(-c2ccco2)s1)c1c(F)cccc1Cl | · | -14 | 16 | 3 | · | 53* | -6 | 2 | -21
CNC(=O)/C(C#N)=C/c1c(N(Cc2ccccc2)Cc2ccccc2)nc2c(C)cccn2c1=O | 14 | -22 | 19 | -4 | -1 | -6 | · | · | ·
CCc1ccc(/C=C2/SC(N3CCOCC3)=NC2=O)cc1 | -10 | 0 | 6 | 3 | -1 | -3 | · | · | ·
COc1cccc(/C=C2\N=C3CCCCCN3C2=O)c1 | -9 | 7 | -12 | 2 | -3 | 3 | · | · | ·
Cn1ccc2c(N3c4ccccc4CCc4ccccc43)cc3c(c21)C1CCC3O1 (stereo unspecified) | · | · | · | · | · | 49* | 7 | -40 | -6
C=C(C)CSc1nc2sc3c(c2c(=O)n1C1CCCCC1)CCN(C)C3 | -6 | 0 | 12 | 1 | 19 | 60* | 18 | -22 | 6
COc1ccc(C(=O)NCc2nnc(SCC(=O)c3ccc(F)cc3)n2C)cc1OC | -10 | -7 | 6 | -2 | 1 | -1 | · | · | ·
O=C1NC(=O)/C(=C\c2ccccc2OCc2ccc([N+](=O)[O-])cc2)N1 | -7 | 15 | -2 | -2 | -1 | 45* | -12 | -27 | -15
COc1ccc(Cn2nnnc2C(c2cc(OC)ccc2OC)N2CCC(C(N)=O)CC2)cc1 (stereo unspecified) | -1 | 1 | 0 | -3 | -1 | 125* | -10 | 2 | -11
COC(=O)c1ccc(/C=C/c2c(-c3ccsc3)oc3ccc(N4CCOCC4)cc23)cc1 | -1 | 4 | -3 | 0 | 1 | 8 | · | · | ·
O=C(CCSCc1ccccc1F)NCc1ccc(F)cc1 | 2 | -2 | 2 | 2 | -2 | -7 | · | · | ·
CCCCN=C1NN=C(c2cc3ccccc3o2)CS1 | -4 | -7 | -12 | -1 | 19 | 46* | 7 | 36 | -13
S=c1[nH]nc(-c2cc(-c3ccccc3)n[nH]2)n1/N=C/c1ccc(Br)s1 | 3 | 1 | -1 | 8 | 1 | + | 91* | 5 | 49*
C=CCSc1nc(-c2ccccc2)c2cc(Cl)ccc2n1 | 1 | -8 | 6 | -1 | -3 | 1 | · | · | ·
CCc1ccccc1N(CC(=O)N1CCCCCC1)S(C)(=O)=O | -3 | 6 | -7 | -1 | -4 | -2 | · | · | ·
Cc1cccc(-c2nc(Nc3cccc(O)c3)c3ccccc3n2)c1 | -1 | 16 | 16 | 32* | 6 | 60* | 19 | -28 | 12
NC(=O)C1CCCN(C(=O)c2ccc(NC(=O)c3cccs3)cc2)C1 (stereo unspecified) | · | -3 | -14 | 1 | · | -2 | · | · | ·
CC(=O)c1ccc(N2CCN(C(=O)Cc3cccs3)CC2)cc1 | 4 | 0 | 12 | 1 | 1 | 62* | -10 | 50* | -7
SMILES | EBNA-1 inhibitor | dFosB act | ZTA DNA inh | GRIN3A LBD mod | TPT1 inh | Rpn11 block | Rpn11 inh conf | MMP-2 inh | Thrombin inh
CCOC(=O)CSc1cccc2cccnc12 | -9 | -1 | -6 | -2 | -2 | 63* | 12 | -32 | -10
Cc1cc(C)n2nc(Sc3ncccc3[N+](=O)[O-])nc2n1 | 2 | · | 4 | 0 | -3 | 43* | -10 | -38 | -10
CC(C)=CC1C(C(=O)Nc2ccc(S(=O)(=O)N3CCOCC3)cc2)C1(C)C (stereo unspecified) | -2 | -1 | 6 | · | -5 | 2 | · | · | ·
O=C(/C=C/c1ccc(O)c([N+](=O)[O-])c1)c1ccc2ccccc2c1 | 2 | -12 | 29 | -1 | 0 | 1 | · | · | ·
C/C(=N\N=C1\NC(=O)C(CC(=O)Nc2ccc(Cl)cc2)S1)c1ccco1 (stereo unspecified) | 4 | 10 | -8 | 0 | 0 | -2 | · | · | ·
Cc1ccn2c(NC3CCCCC3)c(-c3cccc(-c4cccc(Cl)c4)c3)nc2c1 | 2 | 2 | 12 | -7 | 1 | 44* | 11 | -40 | -4
CCCc1cc(=O)n2nc(N3CCC(C(=O)N4CCN(c5ccc(OC)cc5)CC4)CC3)sc2n1 | 3 | -9 | -14 | 1 | -2 | -7 | · | · | ·
O=C(COc1ccccc1F)Nc1ccc(S(=O)(=O)Nc2nccs2)cc1 | -13 | -6 | -3 | -24 | -1 | -9 | · | · | ·
CC1(C)CC(=O)C=C(Nc2ccc(OCC(F)(F)C(F)F)cc2)C1 | -9 | 0 | -4 | -1 | 0 | 105* | 9 | 15 | 3
COc1ccc(-n2c(-c3ccc(Cl)cc3)c[n+]3c2CCc2ccccc2-3)cc1 | -12 | -2 | 1 | -2 | 0 | -14 | · | · | ·
S=C(NCc1ccc(Cl)cc1)Nc1ccc(Cl)cc1Cl | 13 | 6 | 2 | 1 | -1 | -4 | · | · | ·
c1ccc(-c2nc3ccccn3c2-c2ccccc2)cc1 | 6 | -6 | -4 | -1 | 2 | 1 | · | · | ·
COc1cc(-c2nc3cc(C)ccn3c2NC2CCCCC2)ccc1-c1ccc(C(C)=O)cc1 | 1 | 6 | 2 | -6 | 6 | 42* | 13 | 4 | -11
Cc1ccc(/C=c2\sc3nc(-c4ccccc4Br)nn3c2=O)o1 | 1 | -13 | 20 | -1 | 11 | 43* | 31 | 6 | 13
c1coc(-c2nnc(SCc3nc4ccccc4[nH]3)o2)c1 | 2 | -12 | -6 | -3 | 7 | 46* | -3 | -1 | -12

Screening data from PubChem BioAssay.
